# The list is not random: actives were taken first. Their share in the collection is about 12%.
# BAZ2B inh = inhibitors of human BAZ2B bromodomain | Potency, µM (doses to about 114 µM), for inactives: at the highest dose activity change, negative = inhibition, hits mostly inhibitors | Q9UIF8 | AID 504333 | actives 4.4% (n = 360,000) | AlphaScreen BAZ2B-H3K14Ac peptide displacement; further: on the % scale 0 is the no-effect control and ±100 the full control effect; nearly all actives have a fitted effect of over 60% in size
#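 BAZ2B (50 nM) with biotin-H3(5-23)K14Ac peptide (50 nM) in PBS pH 7.4, 0.01% Tween-20, preformed 30 min, then compound 30 min at room temperature; top concentration 110uM. AlphaScreen streptavidin donor/nickel chelate acceptor beads (10 ug/mL final), 20 min dark, signal read.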
# G9a block = blocks human histone lysine methyltransferase G9a | G9a H3K9 monomethylation, AlphaScreen, 2 h | actives 8.8% (n = 350,000) | Potency, µM (titrated, usually from 102 µM), for the others: top-dose activity, negative = inhibition, most hits filed as inhibitors | Q96KQ7; further: on the % scale 0 is the no-effect control and ±100 the full control effect; nearly all actives have a fitted effect of over 75% in size
# Target sequence (Q96KQ7 913-1193 limits assumed): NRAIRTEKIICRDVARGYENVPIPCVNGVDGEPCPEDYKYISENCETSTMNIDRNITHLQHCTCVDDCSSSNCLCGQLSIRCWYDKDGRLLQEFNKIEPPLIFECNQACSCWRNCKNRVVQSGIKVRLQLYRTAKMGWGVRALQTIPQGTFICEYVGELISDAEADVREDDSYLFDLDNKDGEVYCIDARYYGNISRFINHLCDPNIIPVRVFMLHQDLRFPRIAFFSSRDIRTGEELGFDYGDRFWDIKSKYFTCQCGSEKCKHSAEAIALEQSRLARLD
#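 Readings reflect AlphaScreen signal from monomethyl-H3K9 antibody detection. HMT at 20 nM; substrate b-H3K9 500 nM; cofactor SAM 20 uM; 2 h RT reaction; compounds tested as titrations in qHTS with 15 min preincubation.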
# Sfp PPTase inh = inhibitors of Bacillus subtilis Sfp phosphopantetheinyl transferase; Q9F4F7; Biochemical Sfp PPTase activity, qHTS; Potency, µM, for inactives: largest response in the series, negative = inhibition, hits mostly inhibitors; actives 3.5% (n = 310,000);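 further: the enzyme is Sfp with the accession as filed and its product quenches rhodamine fluorescence; 0% = enzyme reaction without inhibitor and -100% = no enzyme wells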
#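 After 15 min at room temperature with compound, 15 nM Sfp received 5 uM rhodamine-CoA plus 12.5 uM BHQ-2-ybbR (50 mM Hepes pH 7.6, 10 mM MgCl2). Rate came from the fluorescence difference over 30 min, ex 525/em 598 nm.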
# HP1b chromo inh = HP1-beta chromodomain-methylated histone interaction inhibition; P83916; Potency, µM (highest dose often 114 µM), without a hit: at the highest dose activity change, negative = inhibition, actives largely listed as inhibitors; AlphaScreen HP1-beta / biotin-H3K9me3 peptide binding; actives 0.56% (n = 390,000); further: nearly all actives have a fitted effect of over 70% in size
# Target sequence (P83916 whole entry, looked up): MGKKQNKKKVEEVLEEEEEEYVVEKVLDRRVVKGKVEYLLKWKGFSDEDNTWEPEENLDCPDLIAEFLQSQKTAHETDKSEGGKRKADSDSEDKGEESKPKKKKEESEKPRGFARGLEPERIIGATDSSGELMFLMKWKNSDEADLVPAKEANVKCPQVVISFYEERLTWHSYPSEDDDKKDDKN
#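 HP1-beta protein (50 nM final) preincubated 30 min at room temperature with biotinylated H3(1-18)K9me3 peptide (50 nM) in PBS pH 7.4, 0.01% Tween-20, then compound added for 30 min. AlphaScreen streptavidin donor/nickel chelate acceptor beads (10 ug/mL final), 30 min dark, luminescence read.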
# JMJD2A Tudor = blocks the human JMJD2A Tudor domain; O75164; AlphaScreen JMJD2A-Tudor / H3K4me3 peptide binding; Potency, µM (titrated, usually from 114 µM), for the others: at the top dose activity change, negative = inhibition, actives largely listed as inhibitors; actives 4.4% (n = 390,000); AID 504339; further: on the % scale 0 is the no-effect control and ±100 the full control effect; nearly all actives have a fitted effect of over 50% in size
# Numbers without * were called inactive; ? = inconclusive; · = no result shown; [ ] = another dose, or the depositor's remark. The call rests on the fitted dose curve; in most records, active means well fitted curve in the direction sought with a large enough effect; inconclusive means small, poorly fitted or top-dose-only effect, or another doubt; inactive means no such curve, though single readings can be large; an effect the other way counts as inactive or inconclusive. Potency means the concentration at half of the fitted maximal effect.
SMILES,BAZ2B inh,G9a block,Sfp PPTase inh,HP1b chromo inh,JMJD2A Tudor
Cc1c(-c2ccccc2)c(=O)oc2c(CN3CCN(C)CC3)c(O)ccc12,3%,-30%[59 µM],·,20%,-6%
O=C(/C=C/c1ccccc1)Oc1cccc(C(=S)N2CCOCC2)c1,0%,40µM*,-7%,-12%,-13%
Cc1cc(C)c(NC(=O)CSc2ccc(-c3cccnc3)nn2)c(C)c1,-2%,25%,56µM*,31%,-20%
CCn1c(-c2csc3c2CCC(C)C3)n[nH]c1=S (configuration not stated),-30%,6.3µM*,-2%,-10%,35µM*
Cc1nnc(NC(=O)c2ccc(S(=O)(=O)N3CC(C)OC(C)C3)cc2)o1 (configuration not stated),25µM*,8%,?,34%,2.8µM*
O/N=C1\CCSc2ccc(F)cc21,-8%,·,-6%,40%,3%
COc1cccc(CN2CCNC(=O)C2CC(=O)N(C)C2CCCCC2)c1 (configuration not stated),-20%,50µM*,11%,32%,-14%
Cc1cc(NC(=O)CSc2nc3c(c(-c4cccnc4)c2C#N)CCC3)no1,79µM*,18%[59 µM],2%,22%,?
COc1cccc(/C=N/Nc2ccc([N+](=O)[O-])cc2)c1O,-3%,?,-5%,1%,-28%
O=C(CN1C(=O)NC(CCc2ccccc2)C1=O)Nc1cccc(Br)c1 (configuration not stated),·,·,·,41%,-11%
Cc1ccc2nc(SCC(=O)Nc3ccc(C(N)=O)cc3)[nH]c2c1,16%,40µM*,8%,?,-12%
CCc1cc(=O)oc2c(CN3CCCC3)c(O)c(Cl)cc12,0%,16%[12.7 µM],-13%,4%,-12%
CCN(CC)C(=O)C1CCCN(Cc2ccc(OC)c(C)c2)C1 (configuration not stated),?,-49%[12.7 µM],-9%,?,0.89µM*
COc1cc(/C=N/N(C)C)cc(Br)c1O,-32%,14µM*,-10%,13%,-27%
N#Cc1cccc(NC(=O)N2CC[C@@]3(CCCNC3)C2)c1,·,-14%[12.7 µM],79µM*,·,·
Cc1ccc(S(=O)(=O)N/N=C/c2ccccc2O)cc1[N+](=O)[O-],-38%,?,10%,5%,-11%
O=C(NCc1ccccc1)C1(C(F)(F)F)C/C(=C/Cc2ccccc2)CCCO1 (configuration not stated),·,·,-10%,8%,-19%
COc1ccc(CNC(=O)CN(C)Cc2ccc(C(C)(C)C)cc2)cc1,22µM*,40µM*,?,?,2.8µM*
Cc1ccc(S(=O)(=O)N2CCN(c3ncnc4sccc34)CC2)cc1,-3%,-2%,16%,36%,-4%
COC(=O)C/C=C\[C@@H](C)[C@@H](/C=N\O[C@@H](C)c1cc(-c2c(C)cc(C)cc2C)no1)OC,·,·,-3%,·,·
O=c1[nH]c(C2CCN(S(=O)(=O)c3ccccc3)CC2)nc2c1nnn2Cc1ccccc1,-9%,?,-7%,1%,50µM*
O=S(=O)(Nc1ccc(N=Nc2ccc(O)c3ccccc23)cc1)c1ccccc1,40µM*,?,?,40µM*,25µM*
CC1(C)Cc2c(sc3ncn(N)c(=N)c23)CO1,-1%,14%[59 µM],-11%,14%,-11%
O=C(O)/C=C/C(=O)Nc1ccc2c(c1)C(=O)c1ccccc1C2=O,?,45µM*,-6%,13%,-21%
COc1ccc(-c2c(-c3ccccc3OC)sc3ccccc23)cc1C=O,39%,3%[0.501 µM],·,120%,54%
SMILES,BAZ2B inh,G9a block,Sfp PPTase inh,HP1b chromo inh,JMJD2A Tudor
S=c1nc[nH]c2c1cnn2-c1ccccc1,-2%,·,18µM*,40%,-10%
O=Nc1ccc(O)c2ncccc12,22µM*,?,?,-2%,28µM*
COc1ccc(CNC(=O)Cn2c(=O)oc3cc(S(=O)(=O)N4CCCCCC4)ccc32)cc1,-8%,-1%[59 µM],·,-17%,-16%
CC1CCC(NC(=O)COC(=O)C2=NN(c3ccccc3)C(=O)CC2)CC1 (configuration not stated),8%,?,·,41%,4%
COc1ccccc1NC(=O)CN1CCN(CC(=O)Nc2cc(C)ccc2OC)CC1,0%,-5%,15%,46%,1%
C#CCOCCOCCOCCNc1nc(N2CCN(C(=O)CCCCCCCCCCNC(=O)[C@H](CCCCN)n3cc(C)nn3)CC2)nc(N2CCN(C(=O)CCCCCCCCCCNC(=O)[C@@H]([C@H](C)O)n3cc(C)nn3)CC2)n1,-37%,-4%[2.33 µM],·,-22%,56µM*
N#Cc1ccccc1Sc1ccccc1C(=O)NCC(c1ccco1)N1CCCCC1 (configuration not stated),-7%,?,·,23%,-26%
C[N+]1(CCCCC[N+]2(C)CCCC2)CCCC1,·,12%,3%,·,·
O=C(Nc1ccc(F)c(F)c1)c1ccc(-n2cncn2)c([N+](=O)[O-])c1,-7%,10%[12.7 µM],·,15%,-13%
CCOc1ccccc1/C=C/c1onc(C)c1S(=O)(=O)N1CCC(C(=O)N2CCCCC2)CC1,2%,4%[59 µM],·,41%,-13%
CCc1ccc(CNc2ccc3c(c2)ncn3CC)cc1,?,11µM*,-2%,?,45µM*
CC/C(=N\NC(=S)Nc1cc(C)ccc1C)c1ccc(OC(F)F)cc1,?,3.2µM*,?,?,?
CCC(CC)COC(=O)C(C#N)c1nc2ccccc2nc1N1CCN(CC)CC1 (configuration not stated),35µM*,45µM*,-23%,7%,?
COC(=O)c1scc(C)c1NC(=O)c1ccc(Cl)cc1,8%,15%[0.501 µM],16%,8%,3%
Cc1c(Cl)cccc1NC(=O)CCN1CCOCC1,4%,40µM*,0%,32%,-3%
CC(=O)C(C(c1ccccc1)N1CCOCC1)N1CCOCC1 (configuration not stated),·,·,·,-23%,-22%
O=C(NCc1ccco1)/C(=C/c1ccco1)NC(=O)c1ccco1,0%,40µM*,-29%,13%,-12%
Cc1cc(C)c(C)c(OCCOCCNCc2ccccc2)c1,?,?,-18%,-17%,79µM*
O=C(NCC1CCN(c2ccc(S(=O)(=O)N3CCOCC3)cc2)CC1)Nc1ccccc1,-3%,18%,8%,20%,1%
CC(C)Oc1cccc(C(=O)C2CCCN(C(=O)c3ccc4c(c3)OCO4)C2)c1 (configuration not stated),-14%[57.1 µM],20%,4%,27%,-7%
CCNc1ncc2nc(C)c(=O)n(Cc3cccs3)c2n1,·,12%[0.501 µM],21%,·,·
Cc1nc(Nc2cccc(Cl)c2)c2oc3ccccc3c2n1,-27%,71µM*,-26%,11%,-9%
COc1ccc(CNC(=O)CCCN2C(=O)COc3ccc(C)cc32)cc1,27%,48%[59 µM],·,66%,-14%
O=C(/C=N/O)NCCCCNC(=O)/C=N/O,·,·,-11%,·,·
COc1ccc(S(=O)(=O)NNc2nc(C)cc(C)n2)cc1[N+](=O)[O-],-9%,·,50µM*,7%,-14%

# Source: PubChem (National Center for Advancing Translational Sciences (NCATS))
